Measurements as given in PubChem BioAssay AID1159580 (chemical genetic matrix, 2015).
“And” between values parts separate entries of the source, which are not always exact repeats. Identical values can stand only once. The whole screen tested about 5,500 compounds, of which about 2,000 (36%) were called active. Inconclusive results (about 18%) are left out. Cut-off read from the data, not from the text of the source: active = normalized growth mostly below about 0.91 (no sharp cut-off); inconclusive = no clear call, values can overlap the other calls; inactive = mostly above about 0.92. Some of the results follow.

Assay: chemical genetic growth profiling, strain panel (AID 1159580);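 note: tested at 20 µM; growth read once vehicle control cultures reached saturation at 30 °C; 1 = growth at the plate median or of vehicle wells; lower values mean less growth of the strain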
Conditions: growth OD

Measured: normalized growth

CCc1cccc2c3c([nH]c12)C(CC)(CC(=O)O)OCC3 (stereo not given)
inactive: S. cerevisiae deletion strains, locus YKL009W, strain mrt4, active compounds read low 0.965 | S. cerevisiae deletion strains, locus YKL068W, active compounds read low 1 | S. cerevisiae deletion strains, locus YKL085W, strain MDH1 (second series), active compounds read low 0.992 | S. cerevisiae deletion strains, locus YKL085W, strain MDH1, active compounds read low 0.992 | S. cerevisiae deletion strains, locus YKL160W, strain elf1, active compounds read low 0.975 | S. cerevisiae deletion strains, locus YKL190W, strain CNB1, active compounds read low 1 | S. cerevisiae deletion strains, locus YKR001C, strain vps1, active compounds read low 0.98 | S. cerevisiae deletion strains, locus YKR026C, strain gcn3, active compounds read low 0.987 | S. cerevisiae deletion strains, locus YKR091W, strain srl3, active compounds read low 0.978 | S. cerevisiae deletion strains, locus YLL001W, strain dnm1, active compounds read low 0.961 | S. cerevisiae deletion strains, locus YLL026W, active compounds read low 0.99 | S. cerevisiae deletion strains, locus YLL041C, strain sdh2, active compounds read low 0.976 | S. cerevisiae deletion strains, locus YLR027C, strain aat2, active compounds read low 0.987 | S. cerevisiae deletion strains, locus YLR039C, strain RIC1, active compounds read low 0.989 | S. cerevisiae deletion strains, locus YLR058C, strain SHM2, active compounds read low 1.01 | S. cerevisiae deletion strains, locus YLR102C, strain apc9, active compounds read low 1 | S. cerevisiae deletion strains, locus YLR113W, strain HOG1, active compounds read low 0.938 | S. cerevisiae deletion strains, locus YLR221C, strain rsa3, active compounds read low 0.993 | S. cerevisiae deletion strains, locus YLR258W, strain gsy2, active compounds read low 0.994 | S. cerevisiae deletion strains, locus YLR262C, strain YPT6 (second series), active compounds read low 0.93 | S. cerevisiae deletion strains, locus YLR262C, strain YPT6, active compounds read low 0.978 | S. cerevisiae deletion strains, locus YLR268W, strain sec22, active compounds read low 1.05 | S. cerevisiae deletion strains, locus YLR320W, strain mms22, active compounds read low 1.01 | S. cerevisiae deletion strains, locus YLR330W, strain CHS5, active compounds read low 1.01 | S. cerevisiae deletion strains, locus YLR342W, strain FKS1 (second series), active compounds read low 1.03 | S. cerevisiae deletion strains, locus YLR342W, strain FKS1, active compounds read low 0.985 | S. cerevisiae deletion strains, locus YLR357W, strain rsc2, active compounds read low 0.918 | S. cerevisiae deletion strains, locus YLR370C, strain arc18, active compounds read low 0.973 | S. cerevisiae deletion strains, locus YLR371W, strain rom2, active compounds read low 0.987 | S. cerevisiae deletion strains, locus YLR384C, strain iki3, active compounds read low 0.967 | S. cerevisiae deletion strains, locus YLR418C, strain cdc73, active compounds read low 0.995 | S. cerevisiae deletion strains, locus YML016C, strain PPZ1, active compounds read low 1 | S. cerevisiae deletion strains, locus YML032C, strain rad52, active compounds read low 1.01 | S. cerevisiae deletion strains, locus YML120C, strain ndi1, active compounds read low 0.977 | S. cerevisiae deletion strains, locus YML124C, strain tub3, active compounds read low 1 | S. cerevisiae deletion strains, locus YMR058W, strain fet3, active compounds read low 0.993 | S. cerevisiae deletion strains, locus YMR078C, strain ctf18, active compounds read low 1 | S. cerevisiae deletion strains, locus YMR125W, strain sto1, active compounds read low 0.924 | S. cerevisiae deletion strains, locus YMR129W, active compounds read low 0.972 | S. cerevisiae deletion strains, locus YMR205C, strain PFK2, active compounds read low 0.98 | S. cerevisiae deletion strains, locus YMR223W, strain ubp8, active compounds read low 0.99 | S. cerevisiae deletion strains, locus YMR231W, strain pep5, active compounds read low 0.967 | S. cerevisiae deletion strains, locus YMR263W, strain SAP30, active compounds read low 1.01 and 1 | S. cerevisiae deletion strains, locus YMR307W, strain GAS1, active compounds read low 0.923 and 1.01 | S. cerevisiae deletion strains, locus YNL067W, strain RPL9B, active compounds read low 1.02 | S. cerevisiae deletion strains, locus YNL071W, strain lat1, active compounds read low 0.988 | S. cerevisiae deletion strains, locus YNL128W, strain TEP1, active compounds read low 1.01 | S. cerevisiae deletion strains, locus YNL153C, strain GIM3, active compounds read low 1.02 | S. cerevisiae deletion strains, locus YNL175C, strain NOP13, active compounds read low 0.994 | S. cerevisiae deletion strains, locus YNL183C, strain NPR1, active compounds read low 0.93 | S. cerevisiae deletion strains, locus YNL197C, strain WHI3, active compounds read low 0.954 | S. cerevisiae deletion strains, locus YNL209W, strain ssb2, active compounds read low 0.972 | S. cerevisiae deletion strains, locus YNL224C, strain SQS1, active compounds read low 0.987 | S. cerevisiae deletion strains, locus YNL233W, strain BNI4, active compounds read low 1.01 | S. cerevisiae deletion strains, locus YNL248C, strain rpa49, active compounds read low 0.981 | S. cerevisiae deletion strains, locus YNL250W, strain rad50, active compounds read low 0.992 | S. cerevisiae deletion strains, locus YNL271C, strain bni1, active compounds read low 1.01 | S. cerevisiae deletion strains, locus YNL298W, strain CLA4, active compounds read low 0.984 | S. cerevisiae deletion strains, locus YNL307C, strain MCK1, active compounds read low 1 | S. cerevisiae deletion strains, locus YNL322C, strain KRE1 (second series), active compounds read low 0.965 | S. cerevisiae deletion strains, locus YNL322C, strain KRE1, active compounds read low 1 | S. cerevisiae deletion strains, locus YNR049C, strain mso1, active compounds read low 0.963 | S. cerevisiae deletion strains, locus YNR052C, strain pop2, active compounds read low 1.01 | S. cerevisiae deletion strains, locus YOL006C, strain TOP1, active compounds read low 1.08 | S. cerevisiae deletion strains, locus YOL012C, strain htz1 0.943 | S. cerevisiae deletion strains, locus YOL147C, strain pex11, active compounds read low 1 | S. cerevisiae deletion strains, locus YOR001W, strain rrp6, active compounds read low 0.949 | S. cerevisiae deletion strains, locus YOR061W, strain CKA2, active compounds read low 1.01 | S. cerevisiae deletion strains, locus YOR069W, strain VPS5, active compounds read low 1 | S. cerevisiae deletion strains, locus YOR070C, strain gyp1, active compounds read low 0.981 | S. cerevisiae deletion strains, locus YOR080W, strain dia2, active compounds read low 0.972 | S. cerevisiae deletion strains, locus YOR083W, strain WHI5 (second series), active compounds read low 0.978 | S. cerevisiae deletion strains, locus YOR083W, strain WHI5, active compounds read low 0.987 | S. cerevisiae deletion strains, locus YOR106W, strain vam3, active compounds read low 0.969 | S. cerevisiae deletion strains, locus YOR136W, strain idh2, active compounds read low 0.998 | S. cerevisiae deletion strains, locus YOR144C, strain elg1, active compounds read low 1 | S. cerevisiae deletion strains, locus YOR184W, strain ser1, active compounds read low 1.01 | S. cerevisiae deletion strains, locus YOR231W, strain MKK1, active compounds read low 0.986 | S. cerevisiae deletion strains, locus YOR265W, strain rbl2, active compounds read low 1 | S. cerevisiae deletion strains, locus YOR270C, strain vph1, active compounds read low 0.969 | S. cerevisiae deletion strains, locus YOR290C, strain snf2, active compounds read low 1 | S. cerevisiae deletion strains, locus YOR316C, strain cot1, active compounds read low 1 | S. cerevisiae deletion strains, locus YPL051W, strain arl3, active compounds read low 0.994 | S. cerevisiae deletion strains, locus YPL055C, strain LGE1, active compounds read low 0.989 | S. cerevisiae deletion strains, locus YPL078C, strain atp4, active compounds read low 0.963 | S. cerevisiae deletion strains, locus YPL106C, strain sse1, active compounds read low 1.03 | S. cerevisiae deletion strains, locus YPL240C, strain hsp82, active compounds read low 0.976 | S. cerevisiae deletion strains, locus YPL241C, strain CIN2, active compounds read low 1.01 | S. cerevisiae deletion strains, locus YPL256C, strain CLN2, active compounds read low 0.981 | S. cerevisiae deletion strains, locus YPR119W, strain clb2, active compounds read low 1.01 | S. cerevisiae deletion strains, locus YPR141C, strain kar3, active compounds read low 1 | S. cerevisiae deletion strains, locus YPR163C, strain tif3, active compounds read low 1.01 | S. cerevisiae deletion strains, locus YPR167C, strain met16, active compounds read low 1.01 | S. cerevisiae deletion strains, strain wtn01, active compounds read low 0.994 | S. cerevisiae strains, strain wild type, active compounds read low 0.999
